Records with an inconclusive call do not appear. Active and inactive are the calls of the source. Calls come from the whole dose curve; as a rule, active = well fitted inhibition curve with a large enough effect; inconclusive = small, poorly fitted or top-dose-only effect; inactive = flat fitted curve, though single readings scatter.
Target: Tyrosine-protein phosphatase non-receptor type substrate 1 (Homo sapiens) + Leukocyte surface antigen CD47 (Homo sapiens) (UniProt P78324+Q08722)
Test: CD47-SIRPalpha protein protein interaction - Alpha assay qHTS validation (AID 1347059);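 note: bead proximity luminescence from CD47 binding SIRPalpha after compound preincubation with SIRPalpha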
Conditions: AlphaScreen CD47-His/biotin-SIRPalpha binding, LOPAC; series mostly up to 38.3 µM
Description: SIRPalpha is a myeloid cell expressed immunomodulatory receptor that binds the tumor expressed immune checkpoint CD47. Therapeutic disruption of this interaction leads to immune-mediated tumor rejection. This assay was used to quantitate CD47-SIRPalpha binding biochemically and evaluate chemical libraries for novel CD47-SIRPalpha inhibitors. To recapitulate the biological interaction of CD47 and SIRPalpha, we designed expression constructs to produce their recombinant, soluble, extracellular interaction domains. CD47 was produced with an N-terminal 6His tag. SIRPalpha was produced with an N-terminal Avi-Tag for site-specific biotin incorporation. The CD47-SIRPalpha interaction was measured by AlphaScreen using affinity tag linked reagents (Ni-NTA acceptor bead and streptavidin donor bead). SIRPalpha without biotin incorporation was used as a positive control inhibitor.
PROTOCOL TABLE (as described by Miller, T. et al. 2019)
SEQUENCE No. (e.g., 1, 2, 3, etc.); […] (e.g., Cells, Incubation, Reagent, etc.); VALUE and DESCRIPTION.
1a. Reagent. 2 uL SIRPalpha-biotin (25 nM) added to respective wells in Assay buffer; white/solid bottom high base, med bind 1536-well plates (Greiner 789075)
1b. Reagent. 2 uL Assay buffer negative control for background fluorescence
2. Reagent. 23 nL library compounds (7-pt, 1:4 intraplate titration series) or DMSO control transferred by Pin Tool
3. Centrifuge. Centrifuge plate for 30 s at 1000 RPM
4. Incubation.#Incubate reagents at room temperature for 30 min, protected from light
5. Reagent. 2 uL CD47-His (12.5 nM) in Assay buffer
6. Centrifuge. Centrifuge plate for 30 s at 1000 RPM
7. Incubation.#Incubate reagents at room temperature for 30 min, protected from light
8. Reagent. 1 uL Ni-NTA beads (10 ug/mL) added to respective wells
9. Reagent. 1 uL SAV beads (10 ug/mL) added to respective wells
10. Centrifuge. Centrifuge plate for 30 s at 1000 RPM
11. Incubation. Incubate reagents at room temperature for 30 min, protected from light
12. Detector. Measure AlphaScree n on EnVision (1536A1 aperture)
Where possible, perform Donor bead dilution and addition away from direct sunlight or with bright overhead lights turned off (<100 lux, similar to hallway lighting). Lighting should still be bright enough to allow accurate pipetting.
1. Assay buffer composition.#Phosphate buffered saline (PBS; 10 mM Phosphate, 137 mM NaCl, and 2.7 mM KCl; pH 7.4), 0.05% IGEPAL CA-630
2. 23nL of […] library compounds (7 plates) or DMSO vehicle control transferred to 9 Greiner white/solid bottom high base, TC plates in 7 interplate 1:5 titrations (see Yasgar, A. et al. 2008) with Pintool. Two of the 9 plates are DMSO-only in compound field at beginning and end of compound library-treated plates.
12. Aperture = 1536 plate HTS AlphaScreen; plate-detector distance = 0; Total measurement time = 240; Ex. time = 80 ms (33%); Afterglow CT1 corr. factor = 0; Glow CT2 corr. factor = 0; Bleach CT3 corr. factor = 0; Ref. signal= 417733; Ref. AD gain = 2

Chain of Tyrosine-protein phosphatase non-receptor type substrate 1 (Homo sapiens) + Leukocyte surface antigen CD47 (Homo sapiens) (P78324 whole entry, looked up): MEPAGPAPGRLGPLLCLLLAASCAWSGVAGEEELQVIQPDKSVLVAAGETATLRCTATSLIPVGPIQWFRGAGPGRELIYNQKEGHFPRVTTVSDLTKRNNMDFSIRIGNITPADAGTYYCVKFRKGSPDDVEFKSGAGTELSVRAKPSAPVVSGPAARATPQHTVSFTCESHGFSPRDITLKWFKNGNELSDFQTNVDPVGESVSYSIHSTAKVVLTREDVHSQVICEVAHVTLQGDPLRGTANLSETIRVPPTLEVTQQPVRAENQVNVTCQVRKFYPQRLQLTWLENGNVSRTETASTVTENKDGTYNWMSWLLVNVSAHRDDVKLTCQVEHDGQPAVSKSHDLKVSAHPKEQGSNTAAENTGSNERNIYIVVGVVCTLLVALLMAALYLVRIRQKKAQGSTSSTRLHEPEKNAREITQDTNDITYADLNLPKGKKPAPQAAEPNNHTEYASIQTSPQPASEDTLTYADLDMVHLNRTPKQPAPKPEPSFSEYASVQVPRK
Chain of Tyrosine-protein phosphatase non-receptor type substrate 1 (Homo sapiens) + Leukocyte surface antigen CD47 (Homo sapiens) (Q08722 whole entry, looked up): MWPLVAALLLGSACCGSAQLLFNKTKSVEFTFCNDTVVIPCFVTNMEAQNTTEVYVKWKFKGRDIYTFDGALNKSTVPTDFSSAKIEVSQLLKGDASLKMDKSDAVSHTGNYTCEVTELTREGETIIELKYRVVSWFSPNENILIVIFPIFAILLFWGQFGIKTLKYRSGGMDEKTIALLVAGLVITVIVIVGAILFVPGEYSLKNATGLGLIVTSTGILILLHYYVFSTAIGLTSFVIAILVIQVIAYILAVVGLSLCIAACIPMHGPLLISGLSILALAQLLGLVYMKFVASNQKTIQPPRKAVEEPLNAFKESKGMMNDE

SMILES | outcome
Cc1cccc(C)c1NC(=O)CN1CCCC1=O | inactive
CCCN1CCC[C@@H]2Cc3[nH]ncc3C[C@H]21 | inactive
N#CC(C#N)=Cc1ccc(O)c(O)c1 | inactive
CC(=O)[C@H]1CC[C@H]2[C@@H]3CC[C@H]4C[C@H](O)CC[C@]4(C)[C@H]3C(=O)C[C@]12C | inactive
C[C@@H]1O[C@@H](O[C@H]2C[C@@H](O)[C@]3(CO)[C@H]4[C@H](O)C[C@]5(C)[C@@H](C6=CC(=O)OC6)CC[C@]5(O)[C@@H]4CC[C@]3(O)C2)[C@H](O)[C@H](O)[C@H]1O | inactive
Nc1ccncc1 | inactive
NCC(O)c1ccc(O)cc1 (stereo not given) | inactive
COC[C@H]1OC(=O)c2coc3c2[C@@]1(C)C1=C(C3=O)C2CCC(=O)[C@@]2(C)C[C@H]1OC(C)=O (stereo not given in full) | inactive
O=C1NCN(c2ccccc2)C12CCN(CC1COc3ccccc3O1)CC2 (stereo not given) | inactive
c1ccc2c(c1)OCC(C1=NCCN1)O2 (stereo not given) | inactive
NN=C(N)N | inactive
CC(CCc1ccccc1)NC(C)C(O)c1ccc(O)cc1 (stereo not given) | inactive
Cc1ccc(S(=O)(=O)N[C@@H](CCCCN)C(=O)CCl)cc1 | inactive
NCC1(CC(=O)O)CCCCC1 | inactive
c1ccc(C2CC2)c(OCC2=NCCN2)c1 | inactive
Cn1c(CCCC(=O)O)nc2cc(N(CCCl)CCCl)ccc21 | inactive
COc1ccccc1N1CCNCC1 | inactive
CNCC(O)c1ccc(O)cc1 (stereo not given) | inactive
Cc1cccc(C)c1NC1=NCCCS1 | inactive
CCCN1CCC[C@@H]2Cc3nc(N)ncc3C[C@H]21 | inactive
Cc1ncc(CNC(=O)N(CCCl)N=O)c(N)n1 | inactive
Fc1ccc(C(OCCN2CCN(CCCc3ccccc3)CC2)c2ccc(F)cc2)cc1 | inactive
O=c1[nH]c2ccccc2n1C1CCN(CCCC(c2ccc(F)cc2)c2ccc(F)cc2)CC1 | inactive
O=c1[nH]c2ccccc2n1CCCN1CCC(n2c(=O)[nH]c3cc(Cl)ccc32)CC1 | inactive
CC(O)(CS(=O)(=O)c1ccc(F)cc1)C(=O)Nc1ccc(C#N)c(C(F)(F)F)c1 (stereo not given) | inactive
NCC(CC(=O)O)c1ccc(Cl)cc1 (stereo not given) | inactive
CCC1(C2=NCCN2)Cc2ccccc2O1 (stereo not given) | inactive
CC[C@@H](CO)NC(=O)[C@@H]1C=C2c3cccc4c3c(cn4C)C[C@H]2N(C)C1 | inactive
CC(C)=CCOc1c2occc2cc2ccc(=O)oc12 | inactive
CC(=O)[C@H]1CC[C@H]2[C@@H]3CC[C@H]4C[C@](C)(O)CC[C@]4(C)[C@H]3CC[C@]12C | inactive

Reference: PubChem BioAssay (NCATS)
